SMN2 splice enh: enhancers of SMN2 splice variant expression; HEK293 SMN2-luciferase splicing reporter, luminescence, 30-36 h; Potency, µM (titrated, usually from 46.1 µM), inactives show top-dose activity change, positive = activation, actives largely listed as activators; hit rate 2.8% among 210,000; AID 1458; note: % of control where 0% means no effect; nearly all actives have a fitted effect of over 55% in size
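HEK293 cells carry an SMN2 minigene-luciferase reporter in which exon 7 inclusion puts luciferase in frame. Cells were seeded at 2000 cells/well, attached for 10-12 hours, then exposed to compounds for 30-36 hours at 37C before ONE-Glo luminescence.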
NPC1 promoter act: activates the NPC1 promoter; Huh7 NPC1 promoter luciferase reporter, 24 h; Potency, µM (doses to about 9.22 µM), for inactives: top-dose activation, usual class: activators; hit rate 2.4% among 320,000; AID 485313; note: % of control where 0% means no effect; nearly all actives have a fitted effect of over 60% in size
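Luciferase expression driven by the NPC1 promoter was measured in stably transfected Huh7 cells after a 24 h compound incubation, using a luciferase reagent and a luminescence read.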
Rab9 promoter act: activators of Rab9 promoter; Potency, µM (top dose mostly 9.22 µM), inactives show at the highest dose activation, negative = inhibition, actives largely listed as activators; hit rate 2.8% among 320,000; Huh7 Rab9 promoter-luciferase reporter, luminescence, 24 h; AID 485297; note: % of control where 0% means no effect; nearly all actives have a fitted effect of over 60% in size
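Steps: seed 1500 Huh7 Rab9-luc cells per well, rest 2 h at 37 °C; add compound in DMSO; incubate 24 h; add luciferase reagent, 10 min ambient; read luminescence.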
ELG1 genotox: inducers of genotoxicity in HEK293T ELG1-luciferase cells. HEK293T ELG1-luciferase reporter, luminescence, 16 h. Potency, µM (top dose mostly 46 µM), inactives show at the top dose activity change, positive = activation, usual class: activators. hit rate 1.3% among 330,000; note: % of control where 0% means no effect; nearly all actives have a fitted effect of over 60% in size
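Quantitative HTS format in 1536-well plates. HEK293T ELG1-luciferase reporter cells receive test compound and are incubated 16 hr at 37 °C, 5% CO2; ONE-Glo added, 30 min room temperature, then luminescence read.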
FLuc counter: inhibits or activates purified firefly luciferase, miR-21 counter-screen; P08659; purified FLuc, Km substrates, luminescence inhibition; Potency, µM (top dose mostly 57.5 µM), inactives show at the highest dose activity change, negative = inhibition, most hits filed as inhibitors; hit rate 6.9% among 360,000;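 note: plate controls were vehicle for no effect and reference inhibitor for full effect; nearly all actives have a fitted effect of over 55% in size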
Target sequence (P08659 whole entry, looked up): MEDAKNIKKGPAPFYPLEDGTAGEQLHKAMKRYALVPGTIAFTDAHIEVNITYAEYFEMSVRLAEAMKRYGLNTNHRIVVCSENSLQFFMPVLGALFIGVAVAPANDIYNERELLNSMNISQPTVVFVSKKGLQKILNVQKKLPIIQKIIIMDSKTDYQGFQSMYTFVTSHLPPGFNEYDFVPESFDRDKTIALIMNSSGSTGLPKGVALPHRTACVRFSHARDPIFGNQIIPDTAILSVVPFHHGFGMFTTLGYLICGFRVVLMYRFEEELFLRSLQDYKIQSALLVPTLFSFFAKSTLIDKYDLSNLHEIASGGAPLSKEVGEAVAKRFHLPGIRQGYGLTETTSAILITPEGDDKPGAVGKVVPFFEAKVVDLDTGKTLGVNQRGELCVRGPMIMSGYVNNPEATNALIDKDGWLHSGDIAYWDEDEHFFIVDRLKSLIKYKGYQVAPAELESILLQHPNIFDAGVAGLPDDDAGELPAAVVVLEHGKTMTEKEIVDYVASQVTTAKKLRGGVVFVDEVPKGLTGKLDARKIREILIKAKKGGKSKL
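Purified P. pyralis luciferase, 10 nM final, with Km-level 10 uM D-luciferin and 10 uM ATP in 50 mM Tris acetate pH 7.5, 10 mM Mg acetate, 0.01% Tween-20, 0.05% BSA; 6-point qHTS titration about 60 µM downward; luminescence read.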
Starred values were filed as active, the others as inactive; u = inconclusive; x = not tested or not shown; [ ] = remark or other dose. Compounds with a hit are over-represented: about 7.4% of the library has one in this group of screens. Calls come from the whole dose curve; as a rule, active = well fitted curve in the direction sought with a large enough effect; inconclusive = small, poorly fitted or top-dose-only effect, or another doubt; inactive = no such curve, though single readings can be large; an effect the other way counts as inactive or inconclusive. Potency is the fitted concentration of half-maximal effect.

SMILES	SMN2 splice enh	NPC1 promoter act	Rab9 promoter act	ELG1 genotox	FLuc counter
Cn1nnc2c(NCc3ccco3)nccc21	-6.5%	-1.8%	0.9%	1.7%	2.3%
COc1ccc(NC2=Nc3cccc4cccc2c34)cc1OC	-8.8%	6.0%	-2.5%	-2.6%	u
COc1ccc(-c2csc(/C(C#N)=C\c3ccc(O)c([N+](=O)[O-])c3)n2)cc1OC	x	7.3%	-1.1%	-6.3%	15.1µM*
Cc1noc(C)c1C(=O)N1CCC[C@@]2(CCN(C(=O)Nc3ccccc3)C2)C1	-13.3%	x	x	x	x
O=C(Nc1ccc2c(c1)CN(Cc1ccc(CO)o1)CC2)c1ccc(C(F)(F)F)cc1	x	2.2%	-6.7%	17.3%	10.7µM*
Cc1csc(-c2coc3cc(O)cc(C)c3c2=O)n1	u	u	u	20.6µM*	9.53µM*
Cc1ccc(NC(=O)c2cccc(N3CCCS3(=O)=O)c2)cc1C	x	x	x	x	19µM*
CCNC(=S)NNC(=O)c1cc(C)nc2ccccc12	16.0%	-3.4%	-8.3%	-1.0%	-13.9%
O=C(NNc1nc2c(F)cc(F)cc2s1)c1ccccc1	22.0%	-1.3%	-2.7%	-1.3%	3.9%
O=C(CCS(=O)(=O)c1ccccc1)NCCS(=O)(=O)c1ccccc1	8.3%	6.2%	6.1%	-5.8%	-1.1%
O=S(=O)(NC1C2CC3CC(C2)CC1C3)c1ccccc1 (stereo not given)	x	-1.7%	-0.7%	-1.1%	x
CCOC(=O)Cc1csc(N/N=C\c2cccc(Br)c2)n1	-1.0%	11.2%	7.3%	-1.2%	u
Cc1ccc2nc(C)c(C(=O)N/N=C/c3ccco3)cc2c1	6.6%	-0.2%	-0.4%	3.9%	u
COc1ccc(C)cc1NC(=O)CN(C)C1CCCCC1	x	2.4%	2.3%	-1.8%	-1.8%
Brc1ccc(OCc2nc3ccccc3[nH]2)cc1	x	3.16µM*	2.51µM*	u	2.39µM*
COc1cc(C2N=C(N)Nc3nc4ccccc4n32)ccc1OCC(=O)O (stereo not given)	-0.4%	x	x	x	-2.1%
CCOCC(=O)N1CCc2ccccc21	25.3%	-3.1%	2.9%	-5.7%	1.4%
O=C(CCN1C(=O)/C(=C\c2ccco2)SC1=S)Nc1ccc(C(=O)O)c(O)c1	x	-0.5%	-0.8%	0.2%[9.26 µM]	10.7µM*
COc1cc2ccccc2cc1C(=O)Nc1ccc(Br)cn1	x	1.58µM*	1.78µM*	u	u
CCOC(=O)c1ccc(CNC(=O)c2cc(COc3ccccc3SC)on2)o1	x	2.51µM*	u	u	8.49µM*
Cc1ccc(C(=O)N/N=c2\sc3ccccc3n2C)cc1	9.2%	20.3%	13.0%	-0.3%	21.3µM*
Cc1cc(C)nc(N/N=C/c2ccccc2OCc2ccc(Br)cc2)n1	12.6µM*	14.2%	15.3%	-5.3%	u
COc1cc(OC)cc(C(=O)NC2=NCCS2)c1	7.9%	3.3%	26.2%	u	10.7µM*
CN(C)Cc1c(-c2ccc(Cl)cc2)nc2ccccn12	12.6µM*	u	u	u	12µM*
CCc1ccccc1NC(=O)c1ccc(-n2c(C)ccc2C)cc1	10.9%	9.5%	-1.6%	14.7%	-17.4%
SMILES	SMN2 splice enh	NPC1 promoter act	Rab9 promoter act	ELG1 genotox	FLuc counter
CC1CCC2(OC1)OC1CC3C4CC[C@@H]5CC(O)CC[C@@]5(C)C4CC(=O)[C@]3(C)C1C2C (stereo not given in full)	4.9%	x	x	x	x
COc1cccc(/C=C/C(=O)Nc2ccc(C(=O)Nc3cccc(S(N)(=O)=O)c3)cc2)c1OC	x	1.5%	7.7%	-2.1%	u
Cn1cc(C(=O)N/N=C/C(Br)=C/c2ccccc2)ccc1=O	4.3%[1.84 µM]	1.1%	3.8%	12.1%	19µM*
O=C(Nc1ccc2c(c1)OCCO2)c1ccco1	10µM*	2µM*	2.24µM*	3.66µM*	8.49µM*
COCCn1c(SCc2nc3ccccc3s2)nc2ccccc21	10.2%	u	3.55µM*	u	12µM*
N/C(=N\OC(=O)c1ccc(Cl)cc1[N+](=O)[O-])c1ccccn1	x	u	u	20.6µM*	3.38µM*
O=C(Nc1ccc2cn[nH]c2c1)c1ccccc1F	11.2µM*	2.24µM*	2µM*	u	9.53µM*
COc1ccccc1C1NC(=O)NC(C)=C1C(=O)OC1CCCC(C)C1 (stereo not given)	x	-0.8%	4.1%	0.2%	6.7%
